For 21 molecules, outcome and AC50 results are on record in PubChem BioAssay (EPA / NIEHS).

Calls of active or inactive are those of the source. Rule for the calls: active = hit-call score of the fitted dose curve at least 0.9, where 1 is the maximum; inactive = score below 0.9.

Read-out in experiment [1]: Tissue Factor, F3 (gene 2152)
The experiment can be described thus: BSK_CASM3C_TissueFactor: BioMAP Diversity Plus: CASM3C Assay for Tissue Factor Biomarker Activity (AID 2283052).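 Note: cell surface tissue factor protein level read by ELISA.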 The note with it: primary human coronary artery smooth muscle cells; actives raise or lower the signal.

Read-out in experiment [2]: Interferon-gamma inducible Protein 10 (IP10), CXCL10 (gene 3627)
The experiment can be described thus: BSK_hDFCGF_IP10: BioMAP Diversity Plus: hDFCGF Assay for Interferon-gamma inducible Protein 10 (IP10) Biomarker Activity (AID 2283053). As to conditions: primary human foreskin fibroblasts; actives raise or lower the signal. The procedure, abridged:
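Human foreskin fibroblast primary cells (hDFCGF system) were dosed with chemical and assayed at 24 h; IP-10 measured by ELISA. Activity fitted bidirectionally relative to DMSO negative control as baseline.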

Read-out in experiment [3]: Urokinase-type plasminogen activator receptor (uPAR), PLAUR (gene 5329)
The experiment can be described thus: BSK_CASM3C_uPAR: BioMAP Diversity Plus: CASM3C Assay for Urokinase-type plasminogen activator receptor (uPAR) Biomarker Activity (AID 2283054).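 Note: cell-surface uPAR protein level quantified by ELISA.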 As to conditions: primary human coronary artery smooth muscle cells; actives raise or lower the signal.

Read-out in experiment [4]: Vascular cell adhesion molecule 1 (VCAM1), VCAM1 (gene 7412)
The experiment can be described thus: BSK_CASM3C_VCAM1: BioMAP Diversity Plus: CASM3C Assay for Vascular cell adhesion molecule 1 (VCAM1) Biomarker Activity (AID 2283055).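 Note: VCAM-1 protein level quantified by ELISA on the cells.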 The note with it: primary human coronary artery smooth muscle cells; actives raise or lower the signal.

Read-out in experiment [5]: Collagen III, COL3A1 (gene 1281)
The experiment can be described thus: BSK_hDFCGF_CollagenIII: BioMAP Diversity Plus: hDFCGF Assay for Collagen III Biomarker Activity (AID 2283056). As to conditions: primary human foreskin fibroblasts; actives raise or lower the signal. Put shortly: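 ELISA read-out of collagen III from human skin fibroblast cultures sampled 24 h post-dosing. Values were derived by bidirectional fitting relative to the DMSO vehicle control.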

Read-out in experiment [6]: Epidermal growth factor receptor (EGFR), EGFR (gene 1956)
The experiment can be described thus: BSK_hDFCGF_EGFR: BioMAP Diversity Plus: hDFCGF Assay for Epidermal growth factor receptor (EGFR) Biomarker Activity (AID 2283057). The note with it: primary human foreskin fibroblasts; actives raise or lower the signal. Put shortly: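 Primary human foreskin fibroblasts were exposed to compound for 24 h, after which cell-surface EGFR was quantified by ELISA. Activity was fitted bidirectionally against the DMSO negative control as baseline.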

Read-out in experiment [7]: Interleukin-8 (IL8), CXCL8 (gene 3576)
The experiment can be described thus: BSK_hDFCGF_IL8: BioMAP Diversity Plus: hDFCGF Assay for Interleukin-8 (IL8) Biomarker Activity (AID 2283058). As to conditions: primary human foreskin fibroblasts; actives raise or lower the signal. The procedure, abridged:
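Cells used are human skin primary fibroblasts. Chemical is added, cultures run 24 h, then IL-8 is quantified by ELISA, and gain or loss versus DMSO control is fitted in both directions.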

A short description of experiment [8]: BSK_hDFCGF_Proliferation: Cell Proliferation Assessment in the BioMAP Diversity Plus: hDFCGF Assay (AID 2283059).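 Note: curves fitted for both rise and fall of signal versus DMSO baseline.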 The note with it: primary human foreskin fibroblasts. Put shortly: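 This proliferation readout used SRB total-protein staining of human foreskin fibroblasts […], normalized to DMSO with bidirectional curve fitting.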
Read-out in experiment [9]: Macrophage colony-stimulating factor (MCSF), CSF1 (gene 1435)
The experiment can be described thus: BSK_hDFCGF_MCSF: BioMAP Diversity Plus: hDFCGF Assay for Macrophage colony-stimulating factor (MCSF) Biomarker Activity (AID 2283060). As to conditions: primary human foreskin fibroblasts; actives raise or lower the signal. Put shortly:
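Primary human foreskin fibroblasts dosed with chemical; 24 h later, M-CSF quantified by ELISA; curves fitted in both directions vs DMSO negative control.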

A short description of experiment [10]: BSK_hDFCGF_SRB: Viability Assessment in the BioMAP Diversity Plus: hDFCGF Assay (AID 2283061).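 Note: cells exposed to compound for 24 h before the read.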 As to conditions: primary human foreskin fibroblasts. The procedure, abridged: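 Readout is SRB absorbance at 560 nm, reflecting total protein in parallel cultures of human foreskin fibroblasts harvested 24 h after chemical dosing. Activity was fitted bidirectionally relative to DMSO.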

As a reminder, the AC50 is the concentration at which the activity in the assay is half-maximal. Regarding `Nc1ccc(Nc2ccccc2)cc1`, the outcome in experiment [1], in experiment [2], in experiment [4], in [5], in experiment [6] and in experiment [7] was inactive. Further, the outcome in experiment [9] and in [10] was inactive. Besides, the values for the AC50 in experiment [3] and in experiment [8] were 2.33 µM (active) and 7.37 µM (active), respectively.

As for `O=C(O)CCN(C1(C(=O)NO)CCCC1)S(=O)(=O)c1ccc(Oc2ccc(F)cc2)cc1`, the result in experiment [1], in [2], in experiment [3], in experiment [4], in [5] and in experiment [6] was inactive. The result in experiment [7], in [8], in experiment [9] and in [10] was inactive.

As for `CCCCCCc1ccc(O)cc1O`, the outcome in experiment [1], in [3] and in experiment [4] was inactive. The AC50 is 29.8 µM (active) in experiment [2]; 17.5 µM (active) in experiment [5]; 20 µM (active) in experiment [6]; 19 µM (active) in experiment [8]; 28.1 µM (active) in [9]; 31.2 µM (active) in [10].

As for `Cc1c(-c2cccnc2)c2ccccc2n1CCCCC(=O)O`, the result in experiment [1], in [2], in experiment [3], in experiment [4], in [5] and in [6] was inactive. The outcome in experiment [7], in experiment [8], in [9] and in [10] was inactive.

With `CN(C)c1ccc(Cc2ccc(N(C)C)cc2)cc1`, the outcome in [1], in experiment [2], in experiment [4], in [5], in experiment [6] and in experiment [7] was inactive. The outcome in [9] and in experiment [10] was inactive. The AC50 in experiment [3] was 2.98 µM (active); in experiment [8], 3 µM (active).

`C=CC(=C)CCC=C(C)C`: the outcome in experiment [1], in [2], in experiment [3], in experiment [4], in [5] and in [6] was inactive. The result in [7], in [8], in [9] and in experiment [10] was inactive.

As to `On1ccccc1=S`, the outcome in experiment [1], in experiment [4] and in experiment [6] was inactive. The half-maximal activity concentration (AC50) was 0.422 µM (active) in experiment [2]; 25.6 µM (active) in experiment [3]; 1.41 µM (active) in experiment [5]; 0.791 µM (active) in experiment [7]; 0.148 µM (active) in [8]; 0.892 µM (active) in [9]. Also, the AC50 in experiment [10] is 1.74 µM (active).

Take `Cn1c(=O)c2c(ncn2C)n(C)c1=O`: the result in experiment [1], in experiment [2], in [3], in experiment [4], in [5] and in experiment [7] was inactive. For the same molecule, the outcome in experiment [8], in [9] and in experiment [10] was inactive.

On to `NC(=O)NO`, for which the result in experiment [1], in experiment [2], in experiment [3], in experiment [4], in experiment [5] and in [6] was inactive. The result in experiment [7], in experiment [8], in experiment [9] and in experiment [10] was inactive.

As for `CN(C)c1ccc(N=NS(=O)(=O)O)cc1`, the outcome in experiment [1], in [2], in experiment [3], in experiment [4], in experiment [6] and in experiment [7] was inactive. Also, the result in [10] was inactive. The AC50 was 4.35 µM (active) in [5], 12.8 µM (active) in experiment [8] and 9.62 µM (active) in experiment [9].

As for `CC[C@H]1OC(=O)[C@H](C)[C@@H](O[C@H]2C[C@@](C)(OC)[C@@H](O)[C@H](C)O2)[C@H](C)[C@@H](O[C@@H]2O[C@H](C)C[C@H](N(C)C)[C@H]2O)[C@](C)(O)C[C@@H](C)C(=O)[C@H](C)[C@@H](O)[C@]1(C)O`, the result in experiment [1], in experiment [2], in experiment [3], in [4], in [5] and in [6] was inactive. For the same molecule, the result in experiment [7], in [8], in [9] and in [10] was inactive.

Turning to `COc1ccc(-n2nc(C(F)F)cc2-c2ccc(S(C)=O)cc2)cc1` (configuration not stated), the result in [1], in [2], in [3], in experiment [4], in [5] and in experiment [6] was inactive. Also, the result in experiment [7], in experiment [8], in [9] and in experiment [10] was inactive.

`Nc1cccc(N)c1`: the outcome in [1], in experiment [2], in [3], in experiment [4], in experiment [5] and in experiment [6] was inactive. Besides, the outcome in [7], in [9] and in experiment [10] was inactive. In addition, in experiment [8], the half-maximal activity concentration (AC50) was 0.148 µM (active).

As for `COc1cccc(-c2ccc(/C=C\CN3CCCCCC3)cc2Cl)c1`, the outcome in experiment [1] and in [4] was inactive. In addition, the concentration at half-maximal activity (AC50) in experiment [2] is 27.3 µM (active); in [3], 25.9 µM (active); in experiment [5] it was 12.1 µM (active); in [6], 32.2 µM (active); in experiment [7], 34.1 µM (active); in experiment [8], 3.59 µM (active). Moreover, the AC50 was 22.4 µM (active) in experiment [9] and 27.2 µM (active) in [10].

As to `O=C(OC[C@H]1O[C@@H](OC(=O)c2cc(O)c(O)c(OC(=O)c3cc(O)c(O)c(O)c3)c2)[C@H](OC(=O)c2cc(O)c(O)c(OC(=O)c3cc(O)c(O)c(O)c3)c2)[C@@H](OC(=O)c2cc(O)c(O)c(OC(=O)c3cc(O)c(O)c(O)c3)c2)[C@@H]1OC(=O)c1cc(O)c(O)c(OC(=O)c2cc(O)c(O)c(O)c2)c1)c1cc(O)c(O)c(OC(=O)c2cc(O)c(O)c(O)c2)c1`, the result in experiment [1], in [3], in experiment [4], in experiment [6], in [7] and in experiment [10] was inactive. The AC50 in [2] is 0.986 µM (active); in [8], 3.77 µM (active); in experiment [9], 1.21 µM (active).

Take `O=C1OC(=O)C2C3C=CC(C3)C12` (configuration not stated): the outcome in experiment [1], in [2], in [3], in experiment [4], in experiment [5] and in experiment [6] was inactive. Moreover, the result in experiment [7], in [8], in experiment [9] and in experiment [10] was inactive.

As for `CCn1nc(Cc2ccccc2)cc1C1CCN(C[C@H]2C[C@H](N(C)[C@@H](C(=O)O)C(C)C)C[C@@H]2c2cccc(F)c2)CC1`, the result in experiment [1], in [2], in experiment [3], in experiment [4], in [5] and in [6] was inactive. The outcome in experiment [7], in experiment [9] and in [10] was inactive. Moreover, the half-maximal activity concentration (AC50) in [8] is 12.9 µM (active).

In the case of `O=C(NS(=O)(=O)/C=C/c1ccccc1)c1ccc(F)cc1Cl`, the outcome in experiment [1], in [2], in experiment [3], in experiment [4], in experiment [5] and in [6] was inactive. The outcome in experiment [7], in experiment [9] and in experiment [10] was inactive. Further, in [8], the half-maximal activity concentration (AC50) was 12.9 µM (active).

With `CC(=O)OC[C@H]1O[C@@](COC(C)=O)(O[C@H]2O[C@H](COC(C)=O)[C@@H](OC(C)=O)[C@H](OC(C)=O)[C@H]2OC(C)=O)[C@@H](OC(C)=O)[C@@H]1OC(C)=O`, the result in [1], in experiment [2], in experiment [3], in [4], in experiment [5] and in [6] was inactive. Further, the result in experiment [7], in [8], in experiment [9] and in experiment [10] was inactive.

Turning to `CCCCCCCCCCCCCCCO`, the outcome in experiment [1], in [2], in experiment [3], in [4], in experiment [5] and in experiment [6] was inactive. Further, the result in experiment [7], in [9] and in experiment [10] was inactive. Also, in experiment [8], the AC50 was 20 µM (active).

On to `O=C1CCCCCN1`, for which the outcome in experiment [1], in experiment [2], in experiment [3], in experiment [4], in experiment [5] and in [6] was inactive. Besides, the result in [7], in experiment [8], in experiment [9] and in experiment [10] was inactive.
